Test results taken from PubChem BioAssay AID1047 (SRMLSC, 2008).
Out of some 1,500 compounds screened, about 1,400 (93%) were called active. How the calls were made is not given here. The set was probably picked from earlier hits. Only a sample is shown. Entries with a potency or affinity are not part of this list.

test: growth suppression of PTEN-null colon cells, dose response, cell-based, HCT116 PTEN knockout (AID 1047); settings: CellTiter-Glo, 60 h; series mostly up to 30 µM

outcome, inactive:
CCCNC(=O)OC[C@H]1O[C@H](CCO/N=C/[C@@H](NS(=O)(=O)c2ccc(C)cc2)[C@H](C)/C=C/CC(=O)OC)C=C[C@@H]1Oc1ccc(OC)cc1, Cc1nn(C(=O)N2CCOCC2)c(C)c1C, CCN1CCN(Cc2ccc(OCc3ccccc3)cc2)CC1, O=C(Nc1cccc(C(F)(F)F)c1)/C(=C\c1ccco1)NC(=O)c1cccs1, CSc1n[nH]c(NCc2cccs2)n1, Nc1nnc(SCc2ccc(Cl)cc2)s1, COC(=O)c1cc(OC)c(OC)cc1NC(=O)c1ccccc1, C=CCNC(=O)c1ccccc1NC(=O)c1ccccc1C, CN1CCN(c2nc(N3CCN(c4ccccc4)CC3)ncc2F)CC1, O=C(c1ccc2c(=O)n(CC3CCCO3)c(=S)[nH]c2c1)N1CCN(c2ccccc2)CC1 (stereo not given), Cc1ccc(CNc2ccc(O)cc2)cc1, OC1(c2cccc(C(F)(F)F)c2)CCN(c2ccc(-c3ccccc3)nn2)CC1, COc1cc2c(cc1OC)C1(Nc3c-2c(C)nn3-c2ccccc2)C(=O)Nc2ccccc21 (stereo not given), CCOc1ccccc1NC(=O)Cn1cnc2c(nnn2-c2cccc(OC)c2)c1=O, O=C(COc1ccc(/C=N/NC(=O)c2cc3ccccc3o2)cc1Cl)Nc1ccccc1, O=C(NCc1ccc2c(c1)OCO2)c1ccc2c(c1)C(=O)N(CC1CCCO1)C2=O (stereo not given), CCOC(=O)C1=C(C)NC(=S)N(C(C)=O)C1c1ccc(Cl)cc1 (stereo not given), CCC(Sc1nc2sc(C(=O)OC)c(C)c2c(=O)n1N)C(=O)N(CC)CC (stereo not given), N#CC(c1ccc(Cl)nn1)c1ccc(Cl)cc1Cl (stereo not given), COc1ccc(CCN2C(=O)CN(Cc3ccccc3)CC2=O)cc1OC, CC(=O)c1c(C)nc(-c2ccc(Cl)cc2Cl)n1O, CCOC(=O)Nc1ccc(C)cc1Br, Cc1cc2ncn(C(=O)N3CCC(C)CC3)c2cc1C, Cc1cc(NC(=O)CSc2nc(-c3cccnc3)ccc2C#N)no1, O=C(CSc1nnc(-c2ccccc2Cl)o1)Oc1ccc(Br)cc1, Cc1cccc(CS(=O)(=O)c2nnc([C@H](Cc3ccccc3)NC(=O)OC(C)(C)C)o2)c1, O=C(Nc1cccc(C(F)(F)F)c1)C12CC3CC(CC(C3)C1)C2, Cc1cc(NC(=O)CN2CCN(c3ccc(O)cc3)CC2)no1, Cc1ccc(C(=O)c2coc3c2C(=O)C(=O)c2ccccc2-3)cc1, COCCN1C(=O)c2oc3ccccc3c(=O)c2C1c1ccc(OC)c(OC)c1 (stereo not given), O=C(NC(=S)Nc1ccc2c(c1)OCO2)c1ccc(Cl)cc1, CCN(CC)c1ccc(N=Cc2ccc(N(CC)CC)cc2O)cc1, Cc1ccc(C(=O)Nc2ccccc2C(=O)NC(C(=O)O)C(C)C)cc1 (stereo not given), Cc1cc(NS(=O)(=O)c2ccccc2)cc(Cl)c1O, O=C(Nc1cccc2ccccc12)N1CCN(Cc2ccc3c(c2)OCO3)CC1, CCCCn1c(=NC(=O)c2ccco2)c(C(=O)OCC)cc2c(=O)n3ccccc3nc21, CS(=O)(=O)c1nc(-c2cccs2)cc(C(F)(F)F)n1, COCCNC(=O)NC1(C(F)(F)F)Oc2ccc(Cl)cc2O1 (stereo not given), O=C(NCc1ccc(F)cc1)C1C2C=CC3(CN(Cc4cccnc4)C(=O)C13)O2 (stereo not given), COc1ccc(S(=O)(=O)CCC(=O)N(C)c2ccc(OC)cc2OC)cc1, Cc1c(Cl)ccc2sc(NC(=O)CN3C(=O)c4ccccc4C3=O)nc12, CCCCN(C)C(=O)C1CCC(=O)N(c2cc(OC)c(OC)c(OC)c2)C1c1ccc(OC)cc1 (stereo not given), CCCCS/C(N)=N/N=C/c1ccccc1O, N/C(=N\c1nc(C(F)(F)F)cc(=O)[nH]1)Nc1ccc(Cl)cc1, COc1ccc(N2CCN(C(c3cc(OC)ccc3OC)c3nnnn3CC3CCCO3)CC2)cc1 (stereo not given), N/C(=N\OC(=O)C12CC3CC(CC(C3)C1)C2)c1ccccc1, Cc1cc(C)c2c(=O)n(CC(=O)N3CCC(Cc4ccccc4)CC3)sc2n1, COC(=O)CN1C(C)=Nc2ccc(Br)cc2C1c1ccccc1 (stereo not given), CCCC/C(C)=N\NC(=O)CNS(=O)(=O)c1ccc([N+](=O)[O-])cc1, CCCC(=O)Nc1sc2c(c1C#N)CCCCC2, Oc1ccc(C=Nc2ccc3ncccc3c2)c(O)c1, CCCCN1C[C@H](O)[C@@H](O)[C@H](O)[C@H]1CO, COc1cccc2cc(C(=O)N(C)C)c(=O)oc12, CC1CCN(CC(=O)N2c3ccccc3CCc3ccccc32)CC1, CCOc1ccc(C2/C(=C(\O)c3c(C)[nH]c(C(=O)OC)c3C)C(=O)C(=O)N2CCN(C)C)cc1 (stereo not given), O=C(NCc1ccccn1)c1c(O)c2cccc3c2n(c1=O)CC3, COC(C)(C)[C@H](O)COc1c2ccoc2cc2oc(=O)ccc12, Nc1c(NCCN2CCOCC2)c2ccccc2oc1=O, O=C(Nc1cccc(-c2nnc(-c3ccccc3)o2)c1)C1CCCCC1, COc1ccc(C(C)=O)cc1CSc1nc2ccccc2o1, O=C(Nc1cccc2ccccc12)c1onc2c1CCCC2, CNC(=O)C1C(=S)NC(N)=C(C#N)C1c1ccccc1 (stereo not given), CC(C(=O)NC(=O)NCc1ccccc1)N1C(=O)c2ccccc2C1=O (stereo not given), CCOC(=O)c1c(-c2ccc(C)cc2)csc1NC(=O)/C(C#N)=C/c1ccc(O)c(OC)c1, CCN(CC)S(=O)(=O)c1ccc(NC2CCCc3ccccc32)nc1 (stereo not given), Cc1ccc(C(=O)NCCc2nnc(SCC(=O)Nc3nc(-c4ccccc4)cs3)n2C)cc1, CCn1c(CNc2ccc(OC)cc2)nnc1SCC(=O)c1ccc(OC)cc1, CCN(CC)c1ccc(NC2=C(Cl)C(=O)c3ccccc3C2=O)cc1, CCCC(=O)Nc1ccc(C)c(O)c1, CCn1c(Cc2ccc(OC)cc2)nnc1SCC(=O)Nc1cccc(C(=O)OC)c1
